ELG1 repair inh = ELG1-dependent DNA repair inhibition | HEK293T ELG1-luciferase reporter, luminescence, 16 h; DNA damage induced by 5-fluorouridine | 330,000 compounds, 2.3% hits | AID 504467 | Potency, µM (doses to about 46.1 µM), without a hit: at the highest dose activity change, negative = inhibition, usual class: inhibitors; further: on the % scale 0 is the no-effect control and ±100 the full control effect; nearly all actives have a fitted effect of over 55% in size
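DMSO vehicle served as the neutral condition. Each well held 2,000 cells given 5-fluorouridine plus compound; after 16 hr at 37 °C/5% CO2, ONE-Glo was added and luciferase measured 30 min later.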
SMN2 splice up = enhancers of SMN2 splice variant expression. HEK293 SMN2-luciferase splicing reporter, luminescence, 30-36 h. Potency, µM (titrated, usually from 46.1 µM), for inactives: top-dose activity change, positive = activation, hits mostly activators. 210,000 compounds, 2.8% hits; further: % of control where 0% means no effect; nearly all actives have a fitted effect of over 55% in size
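qHTS luciferase splicing reporter: luminescence rises when SMN2 exon 7 is included in transfected HEK293 cells. Compound exposure lasted 30-36 h at 37C, with 4.5 mM final sodium butyrate as control, followed by a ONE-Glo read.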
FLuc counter = firefly luciferase modulation, counter-screen for miR-21 project; P08659; purified FLuc, Km substrates, luminescence inhibition; Potency, µM (doses to about 57.5 µM), for inactives: at the highest dose activity change, negative = inhibition, actives largely listed as inhibitors; 360,000 compounds, 6.9% hits; AID 588342;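 further: plate controls were vehicle for no effect and reference inhibitor for full effect; nearly all actives have a fitted effect of over 55% in size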
Target sequence (P08659 whole entry, looked up): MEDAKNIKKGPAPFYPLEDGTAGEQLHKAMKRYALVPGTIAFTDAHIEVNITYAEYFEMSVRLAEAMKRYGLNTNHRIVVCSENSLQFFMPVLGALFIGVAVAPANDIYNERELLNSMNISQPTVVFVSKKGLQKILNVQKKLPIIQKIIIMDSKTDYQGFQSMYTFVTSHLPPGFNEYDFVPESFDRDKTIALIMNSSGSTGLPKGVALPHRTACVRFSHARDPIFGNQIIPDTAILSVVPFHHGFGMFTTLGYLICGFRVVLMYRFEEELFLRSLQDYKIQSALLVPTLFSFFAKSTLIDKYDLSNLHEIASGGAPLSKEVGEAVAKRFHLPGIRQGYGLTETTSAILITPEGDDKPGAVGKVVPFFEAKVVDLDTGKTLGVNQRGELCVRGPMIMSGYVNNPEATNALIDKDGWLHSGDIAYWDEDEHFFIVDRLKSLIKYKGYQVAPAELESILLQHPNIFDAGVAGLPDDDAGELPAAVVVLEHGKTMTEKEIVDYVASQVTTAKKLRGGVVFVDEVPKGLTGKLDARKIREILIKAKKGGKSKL
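Purified P. pyralis luciferase (10nM final) with 10uM D-luciferin and 10uM ATP (Km levels) in 50mM Tris acetate pH 7.5, 10mM Mg acetate, 0.01% Tween-20, 0.05% BSA; qHTS 6-point titration, ~60 µM downward; luminescence read.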
ELG1 genotoxic = inducers of genotoxicity in HEK293T ELG1-luciferase cells. 330,000 compounds, 1.3% hits. Potency, µM (top dose mostly 46 µM), for the others: at the top dose activity change, positive = activation, most hits filed as activators. HEK293T ELG1-luciferase reporter, luminescence, 16 h; further: % of control where 0% means no effect; nearly all actives have a fitted effect of over 60% in size
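Step 1: seed 2,000 HEK293T ELG1-luciferase cells per well. Step 2: add compound or DMSO, incubate 16 hr at 37 °C. Step 3: ONE-Glo, 30 min at room temperature, read luminescence.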
NPC1 prom act = activators of NPC1 promoter. Huh7 NPC1 promoter luciferase reporter, 24 h. 320,000 compounds, 2.4% hits. Potency, µM (highest dose often 9.22 µM), for inactives: at the highest dose activation, usual class: activators. AID 485313; further: % of control where 0% means no effect; nearly all actives have a fitted effect of over 60% in size
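Stably transfected Huh7 (NPC1 promoter→luciferase), 1500 cells/well in Opti-MEM + 10% FBS, 2 h settle, then compound 24 h at 37 °C. Luminescence after 10 min with Amplite reagent.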
Rab9 prom act = activates the Rab9 promoter; Huh7 Rab9 promoter-luciferase reporter, luminescence, 24 h; Potency, µM (highest dose often 9.22 µM), inactives show at the highest dose activation, negative = inhibition, most hits filed as activators; 320,000 compounds, 2.8% hits; AID 485297; further: % of control where 0% means no effect; nearly all actives have a fitted effect of over 60% in size
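Cell-based reporter: Huh7 stable for Rab9 promoter-driven luciferase, plated in reduced-serum medium with 10% FBS at 1500 cells/well, compound-treated 24 h at 37 °C, luminescence read after 10 min reagent.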
The depositor's hits bear a star; u = inconclusive; x = not tested or not shown; [ ] = remark or other dose. Rows were chosen to be rich in hits. Some 9.4% of all compounds tested hit in one or more screens of this group. The call rests on the fitted dose curve; in most records, active means well fitted curve in the direction sought with a large enough effect; inconclusive means small, poorly fitted or top-dose-only effect, or another doubt; inactive means no such curve, though single readings can be large; an effect the other way counts as inactive or inconclusive. Potency means the concentration at half of the fitted maximal effect.

SMILES | ELG1 repair inh | SMN2 splice up | FLuc counter | ELG1 genotoxic | NPC1 prom act | Rab9 prom act
O=C(N/N=C/c1ccc(O)cc1)c1cccc(N/N=C/c2ccc(O)cc2)c1 | u | x | 2.13µM* | u | 0.562µM* | 0.891µM*
COC(=O)c1ccc(-n2nnc(-c3nc(-c4ccc5c(c4)OCO5)no3)c2C)cc1 | x | x | -2.1% | x | x | x
O=C(CNCc1ccccc1Cl)Nc1cc(S(=O)(=O)N2CCOCC2)ccc1Cl | u | x | x | -5.0% | x | x
Cc1ccc(CNC(=O)CCNC(=O)N2CCn3c2nc2ccccc23)cc1 | -11.7% | x | u | -2.0% | -3.6% | -4.9%
O=C(COC(=O)CC1CCCC1)Nc1ccc(Cl)cc1 | u | x | 30.1µM* | -4.5% | 2.4% | -0.6%
Cn1cccc1/C=N/NC(=O)Cc1cccs1 | u | x | -17.3% | 3.1% | 8.8% | 13.8%
O=C(COc1ccccc1)N1CCCC1 | 12.2% | 3.6% | -1.0% | 4.8% | -0.5% | -0.6%
CCOC(=O)CNC(=O)CSc1nc(-c2ccc(OC)cc2)ns1 | 12.9% | 6.1% | 12µM* | -0.1% | 5.1% | 17.0%
CCc1ccccc1NC(=O)Cn1nc2c3cc(F)ccc3n(Cc3cccc(C)c3)cc-2c1=O | x | x | -2.0% | x | x | x
Cc1nc(NC(=O)c2oc3ccccc3c2C)sc1C(=O)N(C)C | u | 10µM* | 10.7µM* | u | u | 2.82µM*
COc1cccc2c1C(=O)O/C2=C/c1ccc2c(c1)OCO2 | u | u | 0.107µM* | u | u | u
O=C(N/N=C/c1ccc2c(c1)OCO2)C1COc2ccccc2O1 (stereo not drawn) | -14.6% | 12.7% | 16.9µM* | 3.4% | 0.6% | 15.4%
COc1ccccc1NC(=O)N1CC(=O)Nc2sc3c(c2C1c1ccccc1)CCCC3 (stereo not drawn) | x | x | -7.8% | x | x | x
Clc1ccc(COn2nnc3ccccc32)c(Cl)c1 | x | u | 3.79µM* | x | x | x
S=C(Nc1ccc(Br)cc1)Nc1ccc2c(c1)OCCO2 | u | x | 12µM* | u | u | u
Cc1nn(C)c2c1c(-c1ccccc1)cc(=O)n2CC(=O)NC(C)c1ccccc1 (stereo not drawn) | x | x | 0.2% | x | x | x
O=C(NCC(c1ccc2c(c1)OCO2)N1CCN(c2ccccc2F)CC1)c1ccccc1F (stereo not drawn) | x | x | -0.8% | x | x | x
Cc1cc(C)n(CCOC(=O)c2sc3ccccc3c2Cl)n1 | u | -11.5% | 8.49µM* | 11.3% | -1.5% | 3.2%
Cc1cc(C(=O)Nc2ccc3ccccc3c2)c(C)o1 | u | x | 1.35µM* | 0.651µM* | 1.41µM* | 3.55µM*
O=C(/C=C/c1ccc2c(c1)OCCO2)N1CCN(c2ccc(F)cc2)CC1 | -8.8% | x | 23.9µM* | -4.0% | -3.4% | -1.7%
COc1cc(NC(=O)c2cc3ccccc3o2)ccc1NC(=O)c1ccco1 | u | x | -2.3% | -1.9% | -5.1% | -9.9%
O=C(Nc1ccccn1)C1CCN(c2ncnc3c2nc2n3CCCCC2)CC1 | 2.59µM* | x | -2.4% | -5.9% | -2.6% | -2.3%
Cc1ccc(C(=O)/C=C/Nc2ccc([N+](=O)[O-])cc2Br)cc1 | u | u | 0.338µM* | u | 0.447µM* | 0.447µM*
CCC1CCCCN1C(=O)CCS(=O)(=O)c1cc2c(cc1C)NC(=O)CO2 (stereo not drawn) | x | x | -2.9% | x | x | x
Cc1ccc(-c2nn(-c3cccc([N+](=O)[O-])c3)c3c2cnc2ccc(F)cc23)cc1 | x | x | -0.2% | x | x | x
SMILES | ELG1 repair inh | SMN2 splice up | FLuc counter | ELG1 genotoxic | NPC1 prom act | Rab9 prom act
c1ccc(CSc2nnc(C3CCNCC3)o2)cc1 | x | x | -0.2% | x | x | x
CC(C)(C)c1ccc(C(=O)NC(=S)NCC2CCCO2)cc1 (stereo not drawn) | u | x | 26.9µM* | 3.7% | 6.9% | 12.5%
CCN=c1scc(-c2ccco2)n1/N=C/c1ccc(OC)c(O)c1 | x | u | 5.36µM* | x | x | x
O=C(Nc1ccc(NC(=S)NC(=O)c2ccco2)cc1)c1ccccc1 | u | x | 1.1% | 14.6% | -2.8% | 13.1%
Cc1oc(C)c2c(=O)cc(-c3ccc4c(c3)OCO4)cc(OC(=O)c3ccccc3Br)c12 | x | -1.6% | -28.8% | x | x | x
CC1(C)c2ccccc2-c2nc3ccccc3cc2C1O (stereo not drawn) | u | x | 15.1µM* | -0.1% | -5.5% | 4.2%
Cc1ccc(-c2csc(N3C(=N)SCC3=O)n2)cc1 | u | x | 2.39µM* | 10.3µM* | u | 2.82µM*
CN(C)CCN(Cc1ccco1)C(=O)c1cc2c(s1)-c1ccccc1OC2 | x | -4.7% | 5.0% | x | x | x
CC(/C=C/c1ccc2c(c1)OCO2)=N/NC(=O)C1COc2ccccc2O1 (stereo not drawn) | -15.5% | -15.4% | -9.8% | -2.2% | -3.3% | -6.5%
O=C(N/N=C/c1ccc(O)cc1)c1cccc(C(F)(F)F)c1 | -0.1% | 5.8% | u | 8.6% | 0.4% | -2.8%
CCOc1cccc(C(=O)NC2=NCCS2)c1 | u | x | 12µM* | u | 0.631µM* | 0.501µM*
Cc1ccccc1Nc1nc(-c2sc(NC(=O)c3ccco3)nc2C)cs1 | u | -6.4% | u | -1.5% | -0.4% | 1.5%
CCc1ccc(-c2cn3c(n2)sc2cc(C(=O)NCCC4=CCCCC4)ccc23)cc1 | x | x | -3.0% | x | x | x
O=[N+]([O-])c1ccc2oc(C3CCCCC3)nc2c1 | u | x | 16.9µM* | u | 14.7% | u
Cc1ccc2oc(C(=O)NCCCN3CCOCC3)c(C)c2c1 | u | x | 13.5µM* | 18.3µM* | 3.16µM* | 3.98µM*
O=C(c1ccccc1-c1nc(-c2ccc(F)cc2)no1)N1CCCC1 | -24.4% | -8.4% | 3.2% | -0.2% | -2.7% | -0.1%
Fc1ccc(/C=C2\CCCC3=C2Nc2ncnn2C3c2ccc(F)cc2)cc1 (stereo not drawn) | 4.61µM* | -16.3% | -2.8% | -2.5% | -10.3% | -0.1%
CCOc1cc(NC(=O)c2ccco2)c(OCC)cc1NC(=O)CCc1ccccc1OC | 20.6µM* | -6.7% | 0.1% | -11.3% | -1.5% | -8.3%
CC(C)(C)c1ccc(C(=O)Nc2cccc([N+](=O)[O-])c2)cc1 | u | 11.2µM* | 1.69µM* | u | 2.51µM* | 2.24µM*
Cc1cc(/C=C2\Cc3ccccc3C2=O)c(C)n1-c1ccccc1 | u | 4.47µM* | 0.19µM* | 1.16µM* | 9.8% | -1.1%

Compound activity deposited in PubChem BioAssay by National Center for Advancing Translational Sciences (NCATS).
